# Results from the supplement of paper PMC10849652.
# About 8,800 targets were measured; listed, in parts, are those with a hit and a random draw of the rest. About 0.5% of all pairs of compound and target were hits. Values without a mark were called inactive.
# Compound: COC(=O)[C@H](CCSC)NC(=O)C1=C(C=C(C=C1)NC[C@H](CS)N)C2=CC=CC=C2
# Test: log2 fold change, soluble protein after heating vs DMSO (PISA); higher = thermal stabilisation; K562 lysate, 10 uM; active = over 0.2 and 3.5 SD of the protein, either way, in both replicates (recomputed)
# How it was run: (§1)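 Following dounce homogenisation of K562 pellets in PBS pH 7.4 with 1 mM MgCl2, crude extract at 1 mg/mL protein was incubated for 30 min with 10 μM compound. Aliquots were then heated for 3 min over 48°C-58°C and pooled, NP-40 was added to 0.5% at 4°C, and soluble protein was recovered as the supernatant at 21,000xg for 90 min. Channel-sum-equalised TMTpro 16plex LC-MS/MS quantified this protein. Each value, from duplicates, is a log-two fold change in thermal stability relative to solvent controls.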
# Chain of UniProt O60313 (O60313 whole entry, looked up): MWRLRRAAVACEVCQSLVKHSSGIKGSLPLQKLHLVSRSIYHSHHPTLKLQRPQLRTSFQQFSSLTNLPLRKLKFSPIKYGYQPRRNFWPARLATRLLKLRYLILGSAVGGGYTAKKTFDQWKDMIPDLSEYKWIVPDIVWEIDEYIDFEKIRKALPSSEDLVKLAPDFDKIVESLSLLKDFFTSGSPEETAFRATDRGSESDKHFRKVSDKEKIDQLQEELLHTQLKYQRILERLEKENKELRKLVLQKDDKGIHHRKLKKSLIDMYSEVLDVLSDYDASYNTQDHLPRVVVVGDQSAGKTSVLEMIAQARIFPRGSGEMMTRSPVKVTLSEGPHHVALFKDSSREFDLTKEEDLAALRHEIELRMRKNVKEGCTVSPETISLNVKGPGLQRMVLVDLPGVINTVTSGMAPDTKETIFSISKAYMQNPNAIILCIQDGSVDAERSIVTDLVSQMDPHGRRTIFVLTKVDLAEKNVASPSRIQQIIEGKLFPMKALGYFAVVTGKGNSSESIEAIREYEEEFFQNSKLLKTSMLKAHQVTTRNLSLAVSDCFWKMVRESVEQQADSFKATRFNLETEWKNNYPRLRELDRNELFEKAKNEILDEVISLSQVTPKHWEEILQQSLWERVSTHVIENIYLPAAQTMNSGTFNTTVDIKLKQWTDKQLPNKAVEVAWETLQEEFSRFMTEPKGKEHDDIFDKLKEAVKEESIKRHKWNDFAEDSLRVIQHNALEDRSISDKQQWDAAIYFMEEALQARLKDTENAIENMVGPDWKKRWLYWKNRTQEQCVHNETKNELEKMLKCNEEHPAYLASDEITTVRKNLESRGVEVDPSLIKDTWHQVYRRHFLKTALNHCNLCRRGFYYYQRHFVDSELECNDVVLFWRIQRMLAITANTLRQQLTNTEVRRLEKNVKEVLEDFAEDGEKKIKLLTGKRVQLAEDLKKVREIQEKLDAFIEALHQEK
# Chain of UniProt Q15843 (Q15843 whole entry, looked up): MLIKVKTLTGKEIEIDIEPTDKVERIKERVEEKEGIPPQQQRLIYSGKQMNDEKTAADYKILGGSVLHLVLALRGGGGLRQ
# Chain of UniProt Q9UBD5 (Q9UBD5 whole entry, looked up): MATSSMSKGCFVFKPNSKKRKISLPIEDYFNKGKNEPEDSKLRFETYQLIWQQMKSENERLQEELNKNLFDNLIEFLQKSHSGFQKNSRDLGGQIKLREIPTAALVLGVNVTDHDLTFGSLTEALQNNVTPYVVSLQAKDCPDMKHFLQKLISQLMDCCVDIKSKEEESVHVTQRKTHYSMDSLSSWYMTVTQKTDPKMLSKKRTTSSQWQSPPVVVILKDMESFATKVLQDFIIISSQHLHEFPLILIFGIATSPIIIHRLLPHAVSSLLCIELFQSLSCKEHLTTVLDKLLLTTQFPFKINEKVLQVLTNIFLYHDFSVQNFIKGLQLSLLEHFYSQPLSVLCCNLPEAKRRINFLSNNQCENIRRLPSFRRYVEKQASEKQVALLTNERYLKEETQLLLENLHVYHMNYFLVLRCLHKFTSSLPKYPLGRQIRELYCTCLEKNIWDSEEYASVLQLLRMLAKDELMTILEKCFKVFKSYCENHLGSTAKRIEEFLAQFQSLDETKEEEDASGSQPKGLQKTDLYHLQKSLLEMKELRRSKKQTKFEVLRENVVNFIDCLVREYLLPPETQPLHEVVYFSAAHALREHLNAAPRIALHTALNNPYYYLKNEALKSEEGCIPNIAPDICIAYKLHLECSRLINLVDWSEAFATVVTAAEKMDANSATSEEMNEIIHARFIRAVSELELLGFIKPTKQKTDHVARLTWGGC
# Chain of UniProt Q12769 (Q12769 whole entry, looked up): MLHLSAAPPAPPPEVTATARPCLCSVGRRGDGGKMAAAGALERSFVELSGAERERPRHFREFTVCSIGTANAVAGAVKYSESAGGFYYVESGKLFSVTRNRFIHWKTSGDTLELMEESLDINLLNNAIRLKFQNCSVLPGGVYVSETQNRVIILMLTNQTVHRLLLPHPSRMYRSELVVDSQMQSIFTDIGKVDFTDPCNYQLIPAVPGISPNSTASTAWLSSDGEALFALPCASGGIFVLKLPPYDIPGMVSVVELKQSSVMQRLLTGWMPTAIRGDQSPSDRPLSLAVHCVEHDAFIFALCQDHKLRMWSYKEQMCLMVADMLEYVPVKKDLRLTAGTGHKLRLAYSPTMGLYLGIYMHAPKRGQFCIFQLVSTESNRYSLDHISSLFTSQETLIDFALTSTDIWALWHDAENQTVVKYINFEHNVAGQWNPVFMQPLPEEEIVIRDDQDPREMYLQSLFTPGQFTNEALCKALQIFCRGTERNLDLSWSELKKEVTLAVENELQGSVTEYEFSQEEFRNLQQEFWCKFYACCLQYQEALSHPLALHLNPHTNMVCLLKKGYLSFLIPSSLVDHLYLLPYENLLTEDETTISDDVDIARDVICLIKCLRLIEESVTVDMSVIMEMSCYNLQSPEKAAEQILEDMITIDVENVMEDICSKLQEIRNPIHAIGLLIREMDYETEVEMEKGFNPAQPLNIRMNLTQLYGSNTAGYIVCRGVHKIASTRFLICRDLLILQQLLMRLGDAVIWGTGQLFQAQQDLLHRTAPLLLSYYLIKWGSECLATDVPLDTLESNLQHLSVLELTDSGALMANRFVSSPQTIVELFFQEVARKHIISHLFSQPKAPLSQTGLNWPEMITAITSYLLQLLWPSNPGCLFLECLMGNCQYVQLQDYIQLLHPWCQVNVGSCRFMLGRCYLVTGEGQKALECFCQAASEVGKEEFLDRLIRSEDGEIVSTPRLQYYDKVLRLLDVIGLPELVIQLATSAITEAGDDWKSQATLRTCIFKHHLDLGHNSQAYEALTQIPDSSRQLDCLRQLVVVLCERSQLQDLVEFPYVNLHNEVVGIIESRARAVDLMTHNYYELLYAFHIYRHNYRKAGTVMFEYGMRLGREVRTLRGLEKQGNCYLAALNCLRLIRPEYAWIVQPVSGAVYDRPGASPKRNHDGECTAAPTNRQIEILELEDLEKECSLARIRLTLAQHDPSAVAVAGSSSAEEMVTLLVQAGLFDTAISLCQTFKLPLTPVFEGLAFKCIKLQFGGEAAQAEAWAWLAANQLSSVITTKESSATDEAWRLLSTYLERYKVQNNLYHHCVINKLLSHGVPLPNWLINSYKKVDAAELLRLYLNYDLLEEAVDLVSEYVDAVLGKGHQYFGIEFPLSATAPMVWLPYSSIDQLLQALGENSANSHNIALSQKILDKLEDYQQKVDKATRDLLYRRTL
# Chain of UniProt Q8NCF5 (Q8NCF5 whole entry, looked up): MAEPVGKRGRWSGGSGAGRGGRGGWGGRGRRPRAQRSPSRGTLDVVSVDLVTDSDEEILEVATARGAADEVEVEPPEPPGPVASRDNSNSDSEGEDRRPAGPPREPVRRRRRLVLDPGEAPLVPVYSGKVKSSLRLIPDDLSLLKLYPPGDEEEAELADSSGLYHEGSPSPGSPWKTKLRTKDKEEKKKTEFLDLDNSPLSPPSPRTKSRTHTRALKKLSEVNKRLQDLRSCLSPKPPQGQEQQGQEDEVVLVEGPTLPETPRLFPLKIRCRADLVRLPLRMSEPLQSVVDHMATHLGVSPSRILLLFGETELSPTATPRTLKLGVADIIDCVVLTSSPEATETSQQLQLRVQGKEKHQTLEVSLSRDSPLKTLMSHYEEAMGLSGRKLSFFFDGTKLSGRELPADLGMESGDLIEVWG
# Chain of UniProt Q8TEW0 (Q8TEW0 whole entry, looked up): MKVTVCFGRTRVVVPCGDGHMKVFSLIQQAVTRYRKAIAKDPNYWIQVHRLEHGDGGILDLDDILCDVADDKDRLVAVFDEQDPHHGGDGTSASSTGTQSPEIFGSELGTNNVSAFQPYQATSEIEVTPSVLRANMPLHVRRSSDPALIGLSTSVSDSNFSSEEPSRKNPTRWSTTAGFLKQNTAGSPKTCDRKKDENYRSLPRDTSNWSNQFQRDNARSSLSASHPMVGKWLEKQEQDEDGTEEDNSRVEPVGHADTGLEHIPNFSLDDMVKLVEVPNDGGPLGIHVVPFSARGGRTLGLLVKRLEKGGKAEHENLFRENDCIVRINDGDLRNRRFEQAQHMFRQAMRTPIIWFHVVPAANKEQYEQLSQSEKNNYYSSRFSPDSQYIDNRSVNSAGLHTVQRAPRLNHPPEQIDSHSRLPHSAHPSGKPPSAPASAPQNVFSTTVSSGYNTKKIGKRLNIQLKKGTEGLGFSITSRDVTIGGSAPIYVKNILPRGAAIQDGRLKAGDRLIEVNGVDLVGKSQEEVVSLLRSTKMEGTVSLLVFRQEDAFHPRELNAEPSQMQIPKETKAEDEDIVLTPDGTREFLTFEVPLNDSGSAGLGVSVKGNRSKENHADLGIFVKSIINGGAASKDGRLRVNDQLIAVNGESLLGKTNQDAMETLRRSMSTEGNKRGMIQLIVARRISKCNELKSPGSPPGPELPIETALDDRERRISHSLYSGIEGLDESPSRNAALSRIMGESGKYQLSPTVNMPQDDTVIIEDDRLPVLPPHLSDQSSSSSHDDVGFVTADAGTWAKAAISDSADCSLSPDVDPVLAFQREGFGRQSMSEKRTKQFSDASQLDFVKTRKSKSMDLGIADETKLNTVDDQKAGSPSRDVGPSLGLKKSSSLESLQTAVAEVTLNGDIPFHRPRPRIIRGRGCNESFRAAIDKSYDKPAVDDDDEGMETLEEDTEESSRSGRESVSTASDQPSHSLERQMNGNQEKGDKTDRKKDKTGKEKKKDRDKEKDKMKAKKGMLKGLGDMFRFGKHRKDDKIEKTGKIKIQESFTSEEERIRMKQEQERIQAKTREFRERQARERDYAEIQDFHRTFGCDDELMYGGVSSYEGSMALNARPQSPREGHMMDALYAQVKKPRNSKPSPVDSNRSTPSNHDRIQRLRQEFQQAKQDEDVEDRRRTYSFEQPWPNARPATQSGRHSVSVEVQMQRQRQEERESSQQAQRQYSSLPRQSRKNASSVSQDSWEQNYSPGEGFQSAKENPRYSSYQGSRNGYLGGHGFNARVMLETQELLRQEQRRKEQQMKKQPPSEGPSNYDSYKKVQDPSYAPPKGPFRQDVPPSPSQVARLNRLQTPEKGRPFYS
row,Target,log2 fold change
1,NUMBL (UniProt Q9Y6R0),-0.068
2,OPA1 isoform 2 (UniProt O60313),0.053
3,MTHFD1L (UniProt B7ZM99),0.072
4,PARD3 (UniProt Q8TEW0),0.061
5,NACC1 (UniProt Q96RE7),0.024
6,NEDD8 (UniProt Q15843),-0.062
7,PANK4 (UniProt Q9NVE7),0.498 (active)
8,NAA35 (UniProt Q5VZE5),-0.001
9,OGFR (UniProt Q9NZT2),0.089
10,MTMR6 (UniProt Q9Y217),-0.092
11,OTC (UniProt P00480),-0.018
12,NELFCD (UniProt Q8IXH7),0.073
13,NFATC2IP (UniProt Q8NCF5),-0.208 (active)
14,NUDT4 isoform 2 (UniProt Q9NZJ9),-0.129
15,NADK2 (UniProt Q4G0N4),0.3 (active)
16,NUP98 (UniProt P52948),-0.04
17,NR3C1 isoform 3 (UniProt P04150),0.029
18,PAXBP1 (UniProt Q9Y5B6),0.29 (active)

row,Target,log2 fold change
1,NCAPD3 (UniProt P42695),-0.018
2,NPLOC4 isoform 2 (UniProt Q8TAT6),0.016
3,N4BP2 (UniProt Q86UW6),0.003
4,NCAPD2 (UniProt Q15021),0.076
5,NCAPG (UniProt Q9BPX3),0.094
6,NOSTRIN (UniProt Q8IVI9),0.11
7,NUP160 (UniProt Q12769),-0.195
8,MT-CYB (UniProt P00156),-0.093
9,PARG (UniProt Q86W56),0.042
10,OSGEP (UniProt Q9NPF4),0.016
11,ORC3 isoform 2 (UniProt Q9UBD5),0.15
12,"MTHFD1, A0A384N5Y3",0.145
13,NAA38 isoform 2 (UniProt Q9BRA0),0.001
14,NPTN (UniProt Q9Y639),0.015
15,NUP133 (UniProt Q8WUM0),0.002
16,MSI2 (UniProt Q96DH6),-0.023
17,PAN2 isoform 2 (UniProt Q504Q3),-0.041
18,NPM3 (UniProt O75607),0.028

# Compound: COc1cc(Nc2ncc3c(n2)-c2ccc(Cl)cc2C(c2c(F)cccc2OC)=NC3)ccc1C(=O)O [alisertib]
# Test: as above
# How it was run: as §1
row,Target,log2 fold change
1,NUMBL (UniProt Q9Y6R0),-0.064
2,OPA1 isoform 2 (UniProt O60313),0.03
3,MTHFD1L (UniProt B7ZM99),0.032
4,PARD3 (UniProt Q8TEW0),-0.013
5,NACC1 (UniProt Q96RE7),0.018
6,NEDD8 (UniProt Q15843),0.021
7,PANK4 (UniProt Q9NVE7),-0.028
8,NAA35 (UniProt Q5VZE5),-0.026
9,OGFR (UniProt Q9NZT2),-0.003
10,MTMR6 (UniProt Q9Y217),0.022
11,OTC (UniProt P00480),0.218
12,NELFCD (UniProt Q8IXH7),0.023
13,NFATC2IP (UniProt Q8NCF5),-0.009
14,NUDT4 isoform 2 (UniProt Q9NZJ9),0.012
15,NADK2 (UniProt Q4G0N4),-0.022
16,NUP98 (UniProt P52948),0.01
17,NR3C1 isoform 3 (UniProt P04150),0.045
18,PAXBP1 (UniProt Q9Y5B6),0.013

row,Target,log2 fold change
1,NCAPD3 (UniProt P42695),-0.017
2,NPLOC4 isoform 2 (UniProt Q8TAT6),0.004
3,N4BP2 (UniProt Q86UW6),0.016
4,NCAPD2 (UniProt Q15021),0.004
5,NCAPG (UniProt Q9BPX3),0.007
6,NOSTRIN (UniProt Q8IVI9),-0.019
7,NUP160 (UniProt Q12769),0.015
8,MT-CYB (UniProt P00156),-0.131
9,PARG (UniProt Q86W56),0
10,OSGEP (UniProt Q9NPF4),0.045
11,ORC3 isoform 2 (UniProt Q9UBD5),0.001
12,"MTHFD1, A0A384N5Y3",-0.007
13,NAA38 isoform 2 (UniProt Q9BRA0),0.05
14,NPTN (UniProt Q9Y639),0.011
15,NUP133 (UniProt Q8WUM0),-0.009
16,MSI2 (UniProt Q96DH6),0.026
17,PAN2 isoform 2 (UniProt Q504Q3),0
18,NPM3 (UniProt O75607),-0.002
